Inconclusive results are not listed. The source made the active and inactive calls.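 Rule for the calls, unless noted: active = normalized viability below 100% at a tested concentration; inactive = the rest.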
Tests used:
[1] = molecular target: ATP-dependent translocase ABCB1 (Homo sapiens) (UniProt P08183); assay: P-glycoprotein substrate transport blockade – cell-based (AID 377; in the data active = fluorescence slope change above about 50%); conditions: MDR1-expressing cells, fluorescent substrate accumulation slope; stronger effect = higher value; concentration not given here
Sequence of ATP-dependent translocase ABCB1 (Homo sapiens) (P08183 whole entry, looked up): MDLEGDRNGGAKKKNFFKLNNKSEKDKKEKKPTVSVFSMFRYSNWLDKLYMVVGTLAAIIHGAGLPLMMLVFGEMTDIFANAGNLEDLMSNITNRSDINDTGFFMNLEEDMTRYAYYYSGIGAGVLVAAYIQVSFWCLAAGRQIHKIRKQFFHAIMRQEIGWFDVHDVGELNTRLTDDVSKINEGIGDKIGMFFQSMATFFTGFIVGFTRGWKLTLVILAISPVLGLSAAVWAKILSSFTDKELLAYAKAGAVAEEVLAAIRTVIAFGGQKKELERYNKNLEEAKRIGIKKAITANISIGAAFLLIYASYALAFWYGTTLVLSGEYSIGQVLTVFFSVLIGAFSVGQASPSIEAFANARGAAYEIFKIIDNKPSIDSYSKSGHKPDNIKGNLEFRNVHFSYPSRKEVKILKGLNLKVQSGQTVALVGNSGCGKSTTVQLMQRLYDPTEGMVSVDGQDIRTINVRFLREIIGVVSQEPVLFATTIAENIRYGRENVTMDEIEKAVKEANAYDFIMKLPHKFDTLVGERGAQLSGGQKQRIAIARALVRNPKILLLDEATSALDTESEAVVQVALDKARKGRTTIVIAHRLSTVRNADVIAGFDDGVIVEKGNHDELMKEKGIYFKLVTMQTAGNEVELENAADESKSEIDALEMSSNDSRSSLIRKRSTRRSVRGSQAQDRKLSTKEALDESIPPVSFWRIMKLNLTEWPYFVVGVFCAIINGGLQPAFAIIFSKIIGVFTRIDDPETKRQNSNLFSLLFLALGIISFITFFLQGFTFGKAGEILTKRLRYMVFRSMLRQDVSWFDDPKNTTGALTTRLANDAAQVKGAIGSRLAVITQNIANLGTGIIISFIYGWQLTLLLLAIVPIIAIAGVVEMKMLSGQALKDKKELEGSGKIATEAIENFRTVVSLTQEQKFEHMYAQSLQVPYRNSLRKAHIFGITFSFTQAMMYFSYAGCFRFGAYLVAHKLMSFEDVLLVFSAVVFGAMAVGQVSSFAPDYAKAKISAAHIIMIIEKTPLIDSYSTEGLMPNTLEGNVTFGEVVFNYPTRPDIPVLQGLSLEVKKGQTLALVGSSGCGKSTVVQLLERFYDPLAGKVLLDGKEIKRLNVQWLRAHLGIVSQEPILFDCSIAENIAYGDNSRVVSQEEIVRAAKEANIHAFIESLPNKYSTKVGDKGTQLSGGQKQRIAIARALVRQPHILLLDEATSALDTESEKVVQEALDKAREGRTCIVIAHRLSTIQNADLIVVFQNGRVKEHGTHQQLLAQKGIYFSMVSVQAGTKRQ

[2] = compounds altering viability of human ES cells (AID 493140; call rule not given here;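 note: cells exposed to compounds for four days before counting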); conditions: human embryonic stem cell survival screen; stronger effect = higher value
[3] = MELAS cybrid and Rieske KO viability enhancers – cell-based, MELAS cybrids, Rieske KO mouse fibroblasts, CellTiter-Glo, primary screen (AID 1508586;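 active = mean z-score across replicates of 1.96 or higher in either the MELAS or the Rieske mutant cell line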;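 note: z relative to plate mean and SD of compound and empty wells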); conditions: low glucose
[4] = liver-stage malaria parasite load reduction – cell-based, known kinase inhibitor set, luminescence, hepatoma host viability (AID 624392; call rule not given here;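 note: infected cells incubated roughly two days before readout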); conditions: Plasmodium liver stage in hepatoma cells, luciferase luminescence, concentration not given here; liver cell % of control: measured here: host liver cell viability; parasite % of control: stronger effect = lower value
[5] = altered dexamethasone sensitivity, NF-kB reporter, cell-based, luciferase, IL-1B stimulus (AID 624486; call rule not given here;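 for percent of negative control (+Dex): 100% = mean signal of vehicle control wells on the plate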); conditions: IL-1B + dexamethasone, luminescence; percent of negative control (+Dex): actives lie on both sides, concentration not given here; z-score: measured here: IL-1B alone, no Dex
[6] = C. elegans survival during P. aeruginosa infection – whole organism (AID 651566; call rule not given here;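 note: tested at 14 µM; sign flipped so higher z means a lower ratio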); conditions: C. elegans killed by P. aeruginosa, survival ratio
[7] = pro-inflammatory signaling induction in mouse macrophages – cell-based, murine, luminescence (AID 652131; call rule not given here); conditions: murine macrophage pro-inflammatory reporter, stronger effect = higher value
[8] = drug combination growth inhibition, ovarian cancer – cell-based, oncology-focused library, rucaparib conditional, profiling panel (AID 1508598); conditions: patient-derived ovarian cancer cells, CellTiter-Glo viability, 144 h, stronger effect = lower value
[9] = galactose survival enhancers in mitochondrial complex I cybrids – cell-based, galactose medium, ATP luminescence, primary screen (AID 1645843;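 active = z-score of at least 1.8 in each of two replicates, scored against plate mean and spread of sample wells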;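 note: positive z means more ATP and so rescue of galactose-driven cybrid death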); conditions: complex I mutant cybrid cells, 72 h, stronger effect = higher value
[10] = MELAS cybrid survival, CellTiter-Glo 48 h, stronger effect = higher value
[11] = Rieske KO mouse fibroblast survival, CellTiter-Glo 72 h
[12] = at 0.000305 µM, OCI-C5x cells, with rucaparib 10 µM, 100% = cells with rucaparib alone
[13] = at 0.000305 µM, OCI-C5x cells, without rucaparib
[14] = at 0.000305 µM, OCI-P5x cells, with rucaparib 20 µM, 100% = cells with rucaparib alone
[15] = at 0.000305 µM, OCI-P5x cells, without rucaparib
[16] = at 0.00122 µM, OCI-C5x cells, with rucaparib 10 µM, 100% = cells with rucaparib alone
[17] = at 0.00122 µM, OCI-C5x cells, without rucaparib
[18] = at 0.00122 µM, OCI-P5x cells, with rucaparib 20 µM, 100% = cells with rucaparib alone
[19] = at 0.00122 µM, OCI-P5x cells, without rucaparib
[20] = at 0.00488 µM, OCI-C5x cells, with rucaparib 10 µM, 100% = cells with rucaparib alone
[21] = at 0.00488 µM, OCI-C5x cells, without rucaparib
[22] = at 0.00488 µM, OCI-P5x cells, with rucaparib 20 µM, 100% = cells with rucaparib alone
[23] = at 0.00488 µM, OCI-P5x cells, without rucaparib
[24] = at 0.0195 µM, OCI-C5x cells, with rucaparib 10 µM, 100% = cells with rucaparib alone
[25] = at 0.0195 µM, OCI-C5x cells, without rucaparib
[26] = at 0.0195 µM, OCI-P5x cells, with rucaparib 20 µM, 100% = cells with rucaparib alone
[27] = at 0.0195 µM, OCI-P5x cells, without rucaparib
[28] = at 0.0781 µM, OCI-C5x cells, with rucaparib 10 µM, 100% = cells with rucaparib alone
[29] = at 0.0781 µM, OCI-C5x cells, without rucaparib
[30] = at 0.0781 µM, OCI-P5x cells, with rucaparib 20 µM, 100% = cells with rucaparib alone
[31] = at 0.0781 µM, OCI-P5x cells, without rucaparib
[32] = at 0.313 µM, OCI-C5x cells, with rucaparib 10 µM, 100% = cells with rucaparib alone
[33] = at 0.313 µM, OCI-C5x cells, without rucaparib
[34] = at 0.313 µM, OCI-P5x cells, with rucaparib 20 µM, 100% = cells with rucaparib alone
[35] = at 0.313 µM, OCI-P5x cells, without rucaparib
[36] = at 1.25 µM, OCI-C5x cells, with rucaparib 10 µM, 100% = cells with rucaparib alone
[37] = at 1.25 µM, OCI-C5x cells, without rucaparib
[38] = at 1.25 µM, OCI-P5x cells, with rucaparib 20 µM, 100% = cells with rucaparib alone
[39] = at 1.25 µM, OCI-P5x cells, without rucaparib
[40] = at 5 µM, OCI-C5x cells, with rucaparib 10 µM, 100% = cells with rucaparib alone
[41] = at 5 µM, OCI-C5x cells, without rucaparib

C[C@H]1NC(=O)NC1=O
-0.336: z-score [3, 11]
inactive: fluorescence slope change [1] 1.4% | survival [2] 3.67 | z-score [3, 10] 0.723

O=C(Nc1ccc(Oc2ccc3nc(NC(=O)c4ccco4)[nH]c3c2)cc1)Nc1cc(C(F)(F)F)ccc1F
inactive: parasite % of control [4] 37.4% | percent of negative control (+Dex) [5] 81.5% | z-score [6] -0.605 | z-score [7] -0.544
-2.38: z-score [5]
-1.24: z-score [3, 10]
6.9: z-score [3, 11]
140%: liver cell % of control [4]

CC(=O)O[C@H]1C(=O)[C@@]2(C)C([C@H](OC(=O)c3ccccc3)[C@]3(O)C[C@H](OC(=O)[C@H](O)[C@@H](NC(=O)c4ccccc4)c4ccccc4)C(C)=C1C3(C)C)[C@]1(OC(C)=O)CO[C@@H]1C[C@H]2O (some centres undefined)
inactive: viability [8, 12] 112% | viability [8, 13] 129% | viability [8, 14] 125% | viability [8, 15] 125% | viability [8, 16] 114% | viability [8, 17] 121% | viability [8, 18] 119% | viability [8, 19] 123%
active: viability [8, 20] 75.3% | viability [8, 21] 71.2% | viability [8, 22] 97.9% | viability [8, 23] 39.8% | viability [8, 24] 37% | viability [8, 25] 35.9% | viability [8, 26] 63.2% | viability [8, 27] 16.9% | viability [8, 28] 34.2% | viability [8, 29] 30.2% | viability [8, 30] 64.9% | viability [8, 31] 17.4% | viability [8, 32] 36.2% | viability [8, 33] 29.8% | viability [8, 34] 57.9% | viability [8, 35] 18.2% | viability [8, 36] 30% | viability [8, 37] 32.8% | viability [8, 38] 56.9% | viability [8, 39] 18.7% | viability [8, 40] 24.5% | viability [8, 41] 24.4% | viability ([8]; at 5 µM, OCI-P5x cells, with rucaparib 20 µM, 100% = cells with rucaparib alone) 34.2% | viability ([8]; at 5 µM, OCI-P5x cells, without rucaparib) 17%

COc1cc2ncn(-c3cc(OCc4ccccc4Cl)c(C(N)=O)s3)c2cc1OC
-0.32: z-score [3, 11]
inactive: parasite % of control [4] 37.4% | percent of negative control (+Dex) [5] 112% | z-score [6] -0.73 | z-score [7] -0.517 | z-score [3, 10] 0.0989
0.395: z-score [5]
147%: liver cell % of control [4]

NC(=O)c1cccc(Nc2nccc(Nc3cccc4[nH]ncc34)n2)c1
inactive: parasite % of control [4] 429% | percent of negative control (+Dex) [5] 95.5% | z-score [6] -0.905 | z-score [7] 1.14 | z-score [3, 10] 0.00705
-0.0979: z-score [3, 11]
0.725: z-score [5]
75%: liver cell % of control [4]

Cc1nc2sccn2c1CN1CCC2(CC1)C(=O)N(CC(C)C)C(=O)N2CCc1ccccc1
-0.675: z-score [3, 11]
inactive: z-score [3, 10] -0.397 | z-score [9] 0.34

COc1cc2ncn(-c3cc(OCCc4ccccc4)c(C(N)=O)s3)c2cc1OC
140%: liver cell % of control [4]
-0.0569: z-score [3, 11]
0.89: z-score [5]
inactive: parasite % of control [4] 71.4% | percent of negative control (+Dex) [5] 95% | z-score [6] -0.32 | z-score [7] 0.419 | z-score [3, 10] -0.0219

CS(=O)(=O)CCNCc1ccoc1-c1ccc2ncnc(Nc3ccc(OCc4ccccc4)cc3)c2c1
97.4%: liver cell % of control [4]
inactive: parasite % of control [4] 112% | percent of negative control (+Dex) [5] 80% | z-score [6] 0.33 | z-score [7] 3.01 | z-score [3, 10] 0.221
-0.404: z-score [3, 11]
-0.675: z-score [5]

N[C@@H]1CCCN(c2c(/C=C3\SC(=O)NC3=O)cccc2-c2ccccc2)C1
inactive: viability [8, 12] 108% | viability [8, 13] 122% | viability [8, 15] 112% | viability [8, 16] 116% | viability [8, 17] 121% | viability [8, 19] 111% | viability [8, 20] 119% | viability [8, 21] 119% | viability [8, 22] 103% | viability [8, 23] 108% | viability [8, 24] 105% | viability [8, 25] 108% | viability [8, 27] 111% | viability [8, 28] 108% | viability [8, 29] 115% | viability [8, 30] 101% | viability [8, 31] 109% | viability [8, 32] 105% | viability [8, 35] 106% | viability [8, 37] 103% | viability [8, 39] 106% | viability [8, 40] 115% | viability [8, 41] 119%
active: viability [8, 14] 96.6% | viability [8, 18] 98.1% | viability [8, 26] 96.9% | viability [8, 33] 99.1% | viability [8, 34] 91.3% | viability [8, 36] 93.8% | viability [8, 38] 91.3%

From PubChem BioAssay
